# Screens as filed in PubChem BioAssay.
# PTK2B oligo ant: antagonists of Pyk2 self-association, primary screen, Q293 cells, FERM NanoBiT luminescence, HTS. Protein-tyrosine kinase 2-beta (Homo sapiens), Q14289. active compounds read low. z-score (the deposit names both 25 µM and 10 µM). 0.83% of 99,000 active. AID 1347419, 2020;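 active = Z-score of -3 or lower, scaled per plate to the spread of control and sample wells; inactive = z-score above -3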;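 note: negative z-score means lost luminescence so less FERM oligomerization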
# Cav3 T inh: Cav3.2 calcium influx blockers – cell-based, Fluo-4 calcium fluorescence, FDSS, MLSMR library, primary screen; Cav3.2-expressing cells; active compounds read low; B-score at 10 µM; 4% of 100,000 active; AID 449739, 2010;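 active = single-dose well whose peak fluorescence ratio is a statistical outlier from its plate by either plate-standardised score or position-corrected B-score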
# Mac1 fbg enh: enhancers of CD11b/CD18 adhesion to fibrinogen, primary screen, K562 cells, luminescence | Integrin beta-2 (Homo sapiens) + Integrin alpha-M (Homo sapiens), P05107+P11215 | ATPlite luminescence | activation, % at 10 µM | 0.07% of 93,000 active;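 active = 10 µM primary screen giving 50% or more activity, confirmed by 40% or more on retest at that dose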
# Mac1 fbg inh: inhibitors of CD11b/CD18 adhesion to fibrinogen, primary screen, K562 cells, luminescence; 0.54% of 93,000 active; ATPlite luminescence; Mn2+ added to activate the integrin; inhibition, % at 10 µM;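 active = primary inhibition of 50% or more at 10 µM, then 40% or more on retest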
# Ec RNAP inh: E. coli RNAP inhibitors, biochemical; DNA-directed RNA polymerase subunit beta (Escherichia coli (strain K12)), P0A8V2; E. coli RNA polymerase, fluorescence transcription assay; inhibition, %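 (tested at 10 µM)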; 0.2% of 62,000 active; in the data active = inhibition above about 20%;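 note: 0% = enzyme without compound and 100% = no enzyme blank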
# Numbers without * were called inactive; x = no result given. In the library only some 4.2% were active in any assay of this set; here they are far more common.
SMILES,PTK2B oligo ant,Cav3 T inh,Mac1 fbg enh,Mac1 fbg inh,Ec RNAP inh
COc1ccc(S(=O)(=O)Nc2ccc(O)c3ccccc23)cc1,-2.3,-0.077,-6,97,24*
COCC(C)n1c(-c2ccc3c(c2)NC(=O)CO3)csc1=Nc1ccc(OC(F)F)cc1 (configuration not stated),0.86,-1.8,-10,96*,x
O=C(CN1CCC(C(O)(c2ccccc2)c2ccccc2)CC1)Nc1ccccc1,-1.3,-2.4*,1,0,x
CC(C)n1nc(C(=O)OCC(=O)c2c[nH]c3ccccc23)c2ccccc2c1=O,-3.6*,0.6,0,-50,x
Cc1ccc(CC(=O)Nc2nc3c(s2)CCCC3)cc1,-0.8,-5.2*,-1,10,x
COc1ccc(C(=O)CN2CCN(S(=O)(=O)c3cccc([N+](=O)[O-])c3)CC2)cc1,x,x,2,-12,x
COc1cc(NS(=O)(=O)c2ccc(Br)s2)cc(OC)c1,-1.1,-5.8*,6,-20,6
Cc1ccc(N(C(=O)Cn2nnc(-c3ccc(F)cc3)n2)C(CC(C)C)C(=O)NCC2CCCO2)cc1 (configuration not stated),-0.33,-7.4*,x,x,x
CN(C)c1nc(SCCOC(=O)Nc2ccccc2)nc(N(C)C)n1,-0.22,-4.7*,2,-4,6
COc1ccc(-c2nnc(SCc3cc(C)ccc3C)n2N)cc1,-0.2,0.043,x,x,x
CN(C)c1ccc(N=C/C=C2\N(C)c3ccccc3C2(C)C)cc1,-0.87,x,x,x,x
CC(c1ccccc1)N1C(=O)c2ccccc2C1O (configuration not stated),x,0.24,1,-4,x
CCOC(=O)c1ccccc1NC(=O)Cn1c(=O)n(Cc2ccccc2)c(=O)c2c(C)c(C)sc21,x,x,0,-18,x
COC(=O)C1=NNC2(c3ccc(Cl)cc3)C(=O)N(c3ccccc3)C(=O)C12 (configuration not stated),x,x,5,-3,x
COc1ccc(Cl)cc1N1CC(c2nc3ccccc3[nH]2)CC1=O (configuration not stated),x,-0.0093,x,x,4
COc1ccc(C(c2nnnn2Cc2cccs2)N2CCN(c3ccccc3F)CC2)cc1OC (configuration not stated),-3.6*,-3,4,14,8
Cc1ccc2nc(NC(=O)COC(=O)c3ccc(Br)o3)sc2c1,1.9,-0.025,x,x,x
CC(C)C(c1nnnn1Cc1ccco1)N1CCN(c2cccc(Cl)c2)CC1 (configuration not stated),-0.51,-3.8*,1,2,4
Cc1cc(C(=O)CSc2nnc(-c3cccnc3)n2-c2ccccc2F)c(C)n1CC1CCCO1 (configuration not stated),-0.01,-0.0076,4,-27,x
Cc1cc(C)c2c(-n3cccc3)c(C(=O)NNS(=O)(=O)c3ccc(Cl)cc3)sc2n1,-0.71,-5.1*,x,x,x
COc1ccccc1N1CCN(C(=O)c2cccc(N3C(=O)NC4CC3(C)Oc3ccccc34)c2)CC1 (configuration not stated),-0.78,-3.9*,-1,24,3
Cc1ccc2occ(/C=C/C(=O)c3ccccc3O)c(=O)c2c1,-0.75,x,12,4,x
Cc1ccc(NC(=S)NC(NC(=O)c2ccco2)C(Cl)(Cl)Cl)cc1 (configuration not stated),-0.35,-0.85,-3,10,x
O=C(NCCNS(=O)(=O)c1ccccc1Cl)c1cc(OCC(F)(F)F)ccc1OCC(F)(F)F,-0.08,-0.26,x,x,x
CC(C)(C)c1ccc(OCC(=O)N/N=C/c2ccsc2)cc1,x,x,-1,22,x
SMILES,PTK2B oligo ant,Cav3 T inh,Mac1 fbg enh,Mac1 fbg inh,Ec RNAP inh
COc1ccc(-n2c(C)cc(C(=O)COC(=O)Cn3cnc4ccccc43)c2C)cc1,0.1,-2.2,-9,97*,10
CCCCn1c(=O)[nH]c(=O)c2c1nc(-c1ccsc1)n2Cc1ccccc1,-3.1*,-0.74,-6,2,x
Cc1ccc(CNC(=O)Cn2cccc2C(=O)c2ccccc2)cc1,-0.4,-4.9*,3,-2,x
Cc1ccc(NC(=O)CSc2ncnc3ccccc23)cc1S(=O)(=O)N1CCCCCC1,x,x,-12,102,x
Cc1ccc(C(=O)OCC(=O)Nc2sc3c(c2C#N)CCCCC3)cc1NC(=O)c1ccco1,-1.2,-3.8*,x,x,4
Cc1ccc(NC(=O)c2ccc(Cl)c(N3C(=O)C=CC3=O)c2)cc1,0.05,0.94,x,x,x
Cc1[nH]n(-c2ccccc2)c(=S)c1C=Nc1cccc([N+](=O)[O-])c1,0.05,0.92,0,-3,x
Cn1cccc1Cc1nnc(SCC(=O)Nc2ccc(F)cc2F)n1-c1ccc(F)cc1,x,-4.5*,2,-3,7
Cc1ccccc1-c1n[nH]c(=S)n1/N=C/c1c(C)nn(-c2ccccc2)c1C,x,x,13,-4,x
CCOC(=O)c1nn(-c2cccc(OC)c2)c(-c2ccccc2)c1C(=O)c1ccccc1,-4.2*,-3.2,x,x,x
Cc1cc(Cl)ccc1NC(=S)NCCC(c1ccccc1)c1ccccc1,-0.15,-3.6*,-12,89,x
CCCOc1cc(C)c(Cl)cc1S(=O)(=O)N(CC)CC,-1.3,-3.8*,x,x,x
Cc1ccc(Cl)cc1N1CCN(Cc2nnnn2Cc2ccco2)CC1,0.09,-6.7*,12,-6,4
Cc1ncc(S(=O)(=O)c2ccc(Cl)cc2)c(-c2ccccc2)n1,-1.1,-2.3,-3,4,x
CCOc1ccc(-c2nnc(NC(=O)c3ccc(OCC(C)C)c(OC)c3)o2)cc1,-0.14,-4.2*,x,x,4
CCOc1ccc(S(=O)(=O)N(C)c2ccc(OCC(=O)Nc3nc(-c4cc(OC)ccc4OC)cs3)cc2)cc1,x,x,31,-5,x
CCN(CC)c1ccc2cc(S(=O)(=O)c3ccc(Cl)cc3)c(=O)oc2c1,x,-4.1*,x,x,x
COc1ccc(Cn2nnnc2C(c2cccs2)N2CCN(c3ccccc3)CC2)cc1 (configuration not stated),-1.9,-3.5,-2,8,4
N#Cc1c(NC(=O)CSc2ncccn2)oc(-c2ccccc2)c1-c1ccccc1,0.83,x,x,x,x
COc1ccc(S(=O)(=O)NNC(=O)c2cc3ccccc3o2)cc1,x,x,8,-8,x
O=C(NCc1ccco1)c1cc(-c2cccnc2)nc2ccccc12,0.08,0.19,-3,-4,-2
CC(C)COC(=O)NCCOC(=O)Nc1cccc(Cl)c1,1.1,-5.7*,x,x,10
CC1CCC(C(=O)NC(C(=O)N2CCc3ccccc3C2)C(C)C)CC1 (configuration not stated),-0.58,-5.4*,-3,4,x
